In PubChem BioAssay AID1159580 (chemical genetic matrix, 2015):
Where “and” joins values, the source holds several entries; their conditions need not be identical. Identical values can stand only once. Screen size: about 5,500 compounds; about 2,000 (36%) were called active. Roughly 18% stayed inconclusive and do not appear here. No stated cut-off is given here; in the data, active means normalized growth mostly below about 0.91 (no sharp cut-off); inconclusive means no clear call, values can overlap the other calls; inactive means mostly above about 0.92. This is one part of the list.

Test: chemical genetic growth profiling, strain panel (AID 1159580);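 further: tested at 20 µM; growth read once vehicle control cultures reached saturation at 30 °C; 1 = growth at the plate median or of vehicle wells; lower values mean less growth of the strain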
Details: S. cerevisiae deletion strains, growth OD

Measured: normalized growth

CC(C)(S)[C@@H](N)C(=O)O
inactive: locus YAL013W, strain DEP1, hits give low values 1.02 | locus YAL021C, strain ccr4, hits give low values 1.01 | locus YAL026C, strain drs2, hits give low values 1.01 | locus YAL030W, strain snc1, hits give low values 1.01 | locus YBL061C, strain skt5, hits give low values 1 | locus YBR009C, strain hhf1, hits give low values 0.992 | locus YBR021W, strain FUR4, hits give low values 1.03 | locus YBR023C, strain chs3, hits give low values 1.01 | locus YBR171W, strain sec66, hits give low values 1.01 | locus YBR229C, strain ROT2, hits give low values 1.01 | locus YBR231C, strain swc5, hits give low values 1 | locus YBR279W, strain paf1, hits give low values 0.997 | locus YCL011C, strain gbp2, hits give low values 1 | locus YCL016C, strain dcc1, hits give low values 1 | locus YCL029C, strain bik1, hits give low values 0.991 | locus YCL061C, strain MRC1, hits give low values 1.01 | locus YCL069W, strain vba3, hits give low values 0.993 | locus YCR088W, strain abp1, hits give low values 1.01 | locus YDL005C, strain med2, hits give low values 0.995 | locus YDL035C, strain GPR1, hits give low values 1.01 | locus YDL040C, strain nat1, hits give low values 1 | locus YDL074C, strain BRE1, hits give low values 1.03 | locus YDL101C, strain DUN1, hits give low values 1.03 | locus YDL134C, strain PPH21, hits give low values 1.01 | locus YDL185W, strain tfp1, hits give low values 0.988 | locus YDL192W, strain arf1, hits give low values 0.984 | locus YDR001C, strain nth1, hits give low values 1 | locus YDR069C, strain doa4, hits give low values 0.997 | locus YDR101C, strain arx1, hits give low values 0.986 | locus YDR137W, strain rgp1, hits give low values 1.05 | locus YDR150W, strain NUM1, hits give low values 1.01 | locus YDR159W, strain sac3, hits give low values 0.994 | locus YDR162C, strain NBP2, hits give low values 1 | locus YDR195W, strain ref2 0.997 | locus YDR297W, strain sur2, hits give low values 1.01 | locus YDR318W, strain mcm21, hits give low values 0.994 | locus YDR334W, strain swr1, hits give low values 1.01 | locus YDR335W, strain msn5, hits give low values 0.986 | locus YDR388W, hits give low values 0.991 | locus YDR392W, strain spt3, hits give low values 0.96 | locus YDR502C, strain sam2, hits give low values 0.996 | locus YEL003W, strain gim4, hits give low values 0.995 | locus YEL037C, strain rad23, hits give low values 1 | locus YEL061C, strain CIN8 (second series), hits give low values 0.995 | locus YEL061C, strain CIN8, hits give low values 1.01 | locus YER015W, strain faa2, hits give low values 1.01 | locus YER016W, strain bim1, hits give low values 0.994 | locus YER110C, hits give low values 0.989 | locus YER111C, strain swi4, hits give low values 1.01 | locus YER155C, strain BEM2 (second series), hits give low values 0.985 | locus YER155C, strain BEM2, hits give low values 1.01 | locus YER167W, strain BCK2, hits give low values 1.01 | locus YFR010W, strain ubp6, hits give low values 0.998 | locus YGL078C, strain dbp3, hits give low values 0.991 | locus YGL086W, strain mad1, hits give low values 0.995 | locus YGL167C, strain pmr1, hits give low values 1 | locus YGL173C, strain kem1, hits give low values 1 | locus YGL227W, strain vid30, hits give low values 0.992 | locus YGL240W, strain doc1, hits give low values 1.01 | locus YGL248W, strain PDE1, hits give low values 1.02 | locus YGL253W, strain hxk2, hits give low values 0.993 | locus YGR135W, strain pre9, hits give low values 0.989 | locus YGR252W, strain gcn5, hits give low values 1.01 | locus YHR013C, strain ard1, hits give low values 1 | locus YHR027C, strain rpn1, hits give low values 1.03 | locus YHR030C, strain SLT2, hits give low values 1.01 and 0.999 | locus YHR079C, strain IRE1 (second series), hits give low values 0.987 | locus YHR079C, strain IRE1, hits give low values 0.982 | locus YHR094C, strain hxt1, hits give low values 0.986 | locus YHR129C, strain ARP1, hits give low values 1.01 | locus YHR142W, strain chs7, hits give low values 1.01 | locus YHR200W, strain rpn10, hits give low values 1 | locus YIL066C, strain RNR3, hits give low values 1.01 | locus YIL073C, strain SPO22, hits give low values 0.975 | locus YIL125W, strain kgd1, hits give low values 0.997 | locus YIR030C, strain dcg1, hits give low values 0.989 | locus YJL092W, strain hpr5, hits give low values 1 | locus YJL095W, strain BCK1 (second series), hits give low values 1 | locus YJL095W, strain BCK1, hits give low values 1.05 and 1 | locus YJL115W, strain asf1, hits give low values 0.995 | locus YJL129C, strain trk1, hits give low values 0.987 | locus YJL134W, strain LCB3, hits give low values 1.01 | locus YJL154C, strain vps35, hits give low values 0.994 | locus YJL164C, strain tpk1, hits give low values 1.01 | locus YJL166W, strain qcr8, hits give low values 1.01 | locus YJL168C, strain set2, hits give low values 0.999 | locus YJL187C, strain SWE1 (second series), hits give low values 1.01 | locus YJL187C, strain SWE1, hits give low values 1
